Screens: PubChem BioAssay, National Center for Advancing Translational Sciences (NCATS)
Hits are enriched below; roughly 12% of the tested compounds scored in any of these assays.
VP16 counter: VP16 counterscreen qHTS for inhibitors of ROR gamma transcriptional activity. 310,000 tested, 3.5% active. Potency, µM (titrated, usually from 53.6 µM), for inactives: at the highest dose activity, negative = inhibition, most hits filed as inhibitors. AID 2546, 2010. Drosophila S2 Gal4-VP16 UAS-luciferase, luminescence, 20 h;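 further: Gal4-VP16 expression switched on by copper sulfate through the metallothionein promoter; nearly all actives have a fitted effect of over 50% in size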
PLK1 PBD block: qHTS for Inhibitors of PLK1-PDB (polo-like kinase 1 - polo-box domain): Primary Screen; Serine/threonine-protein kinase PLK1 (Homo sapiens), P53350; Plk1 PBD binding of FITC phosphopeptide, fluorescence polarization; Potency, µM, without a hit: max response, negative = inhibition, hits mostly inhibitors; 360,000 tested, 2.8% active; further: series mostly up to about 57 µM; nearly all actives have a fitted effect of over 65% in size
Target sequence (P53350 whole entry, looked up, the tested form may be a part): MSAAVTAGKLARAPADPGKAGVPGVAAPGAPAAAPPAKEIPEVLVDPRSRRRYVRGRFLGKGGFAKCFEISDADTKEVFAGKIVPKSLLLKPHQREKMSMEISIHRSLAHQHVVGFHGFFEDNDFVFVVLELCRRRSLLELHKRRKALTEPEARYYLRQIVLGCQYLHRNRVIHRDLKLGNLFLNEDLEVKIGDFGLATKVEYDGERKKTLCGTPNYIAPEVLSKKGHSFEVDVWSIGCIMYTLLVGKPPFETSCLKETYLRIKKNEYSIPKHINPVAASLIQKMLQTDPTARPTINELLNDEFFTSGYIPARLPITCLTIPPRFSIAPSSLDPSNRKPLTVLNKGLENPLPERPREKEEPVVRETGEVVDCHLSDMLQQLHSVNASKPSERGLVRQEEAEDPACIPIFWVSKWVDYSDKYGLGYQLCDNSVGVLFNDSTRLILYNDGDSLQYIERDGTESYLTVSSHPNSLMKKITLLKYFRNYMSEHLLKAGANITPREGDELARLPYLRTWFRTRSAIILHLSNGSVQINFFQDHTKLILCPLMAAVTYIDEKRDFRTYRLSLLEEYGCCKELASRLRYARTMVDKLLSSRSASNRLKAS
RORgamma inh: qHTS for inhibitors of ROR gamma transcriptional activity; Drosophila S2 Gal4-RORgamma UAS-luciferase reporter, 20 h; 310,000 tested, 5.4% active; Potency, µM (highest dose often 53.6 µM), for the others: top-dose activity change, negative = inhibition, hits mostly inhibitors; further: nearly all actives have a fitted effect of over 60% in size
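Drosophila Schneider cells stably carrying a metallothionein-driven Gal4 DBD–ROR gamma fusion and a UAS-Photinus luciferase reporter were exposed to compound for 1 hr, then induced with copper sulfate (700 uM final) for 20 hr at ambient temperature before luminescence reading.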
Sfp PPTase inh: qHTS Assay for Inhibitors of Bacillus subtilis Sfp phosphopantetheinyl transferase (PPTase); 4'-phosphopantetheinyl transferase ffp (Bacillus subtilis), Q9F4F7; Biochemical Sfp PPTase activity, qHTS; Potency, µM, for the others: largest response in the series, negative = inhibition, actives largely listed as inhibitors; 310,000 tested, 3.5% active; AID 1490, 2009;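 further: the enzyme is Sfp with the accession as filed and its product quenches rhodamine fluorescence; 0% = enzyme reaction without inhibitor and -100% = no enzyme wells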
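Sfp 15 nM + cpd, 15 min RT; start w/ rhodamine-CoA 5 uM, BHQ-2-YbbR 12.5 uM (final); 50 mM Hepes pH 7.6, 10 mM MgCl2, 0.01% NP-40, 0.01% BSA; read 525/598 nm at 0 and 30 min.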
ALDH1A1 block: qHTS Assay for Inhibitors of Aldehyde Dehydrogenase 1 (ALDH1A1) | Potency, µM (doses to about 75.3 µM), without a hit: at the highest dose activity, negative = inhibition, actives largely listed as inhibitors | Purified ALDH1A1, NADH fluorescence, propionaldehyde substrate | 220,000 tested, 7.3% active | Aldehyde dehydrogenase 1A1 (Homo sapiens), P00352; active means well fitted inhibition curve with a large enough effect, not every such curve was filed as active; inconclusive means small, poorly fitted or top-dose-only effect, or another doubt; inactive means no such curve, though single readings can be large or run the other way;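 further: plate controls were no enzyme wells and a reference inhibitor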
Active calls of the source: *; ? = inconclusive; . = no result given; [ ] = another dose, or the depositor's remark. Unless noted, the call rests on the fitted dose curve; in most records, active means well fitted curve in the direction sought with a large enough effect; inconclusive means small, poorly fitted or top-dose-only effect, or another doubt; inactive means no such curve, though single readings can be large; an effect the other way counts as inactive or inconclusive. Unless noted, on the % scale 0 is the no-effect control and ±100 the full control effect; potency means the concentration at half of the fitted maximal effect.

SMILES	VP16 counter	PLK1 PBD block	RORgamma inh	Sfp PPTase inh	ALDH1A1 block
COc1ccccc1OCCCOc1ccc(/C=C2\SC(=O)NC2=O)cc1OC	15%	?	26%	6%	.
COC(=O)Cc1nc(NC(=O)c2cccs2)sc1C	-2%	3%	20%	23%	.
NC(Cc1ccc(C(F)(F)F)cc1)c1csc(Nc2cc(Oc3ccccc3)ncn2)n1 (stereo not given)	.	-17%	.	.	.
COc1ccc(CN2C[C@@H](CO)O[C@@H](n3cnc4c(N5CCOCC5)ncnc43)C2)cc1	.	1%	.	.	.
FC(F)(F)c1ccccc1-c1ccc2nncn2c1	.	-3%	.	.	.
NS(=O)(=O)c1ccc(CNC(=S)NCc2ccc(Cl)cc2)cc1	3%	-17%	?	-1%	?
COCCCNC(=S)Nc1ccc(CC(=O)O)cc1	-1%	-16%	1%	-22%	?
CC(C)C(=O)N1CCN(c2ccc([N+](=O)[O-])c(NC(C)c3ccccc3)c2)CC1 (stereo not given)	-12%	-5%	22%	-11%	22µM*
COc1ccccc1C1CC(c2ccc(NS(C)(=O)=O)cc2)=NN1S(=O)(=O)c1ccccc1 (stereo not given)	16%	2%	-16%	24%	.
NC(=O)C1(N2CCCCC2)CCN(CC(=O)Nc2ccccc2-c2ccccc2)CC1	4%	-10%	-14%	10%	4µM*
CC(=O)N1CCC2(CCCN(c3ccccn3)C2)CC1	7%	.	-11%	4%	?
COc1ccc(/C=C2/SC(=S)N(CCCC(=O)N3CCN(C)CC3)C2=O)cc1	2.5µM*	-1%	1.4µM*	-5%	.
COC(=O)[C@@H]1CCCN1C(=O)[C@H]1C[C@@H]1[C@H](NC(=O)OCc1ccccc1)c1ccccc1	-2%	.	3%	6%	?
CC(C)CSC1=NSC2=NC(=O)/C(=C\c3ccccc3)C(=N)N12	18%	27µM*	-1%	33%	?
Nc1nccc(SCc2ccccc2)n1	.	4%	.	.	.
CCCN(C(=O)c1ccco1)c1nnc(-c2ccccc2C)s1	-9%	-18%	0%	?	8.9µM*
COc1ccc(N=N/C(=C\O)C(=O)c2cccs2)cc1	?	-14%	35%	-10%	14µM*
Nc1nc(CN2CCN(c3ccccc3F)CC2)nc(N2CCCc3ccccc32)n1	?	-6%	11µM*	14%	?
O=C(NCc1ccccc1)c1cc(C2COCCN2C(=O)CCc2ccccc2)on1 (stereo not given)	.	9%	.	.	.
CCc1nnc(SC(C)C(=O)Nc2nccs2)n1C (stereo not given)	-4%	-15%	5%	1%	.
O=C(c1cc(-c2ccc(F)cc2)on1)N1CCCC1	-60%	-16%	14µM*	10%	-5%
CCc1nc2sc3c(c2c(=O)o1)CCCC3	11%	-24%	19%	25µM*	-6%
N#CC(C#N)=Cc1cn(-c2ncc(C(F)(F)F)cc2Cl)c2ccccc12	?	-4%	11µM*	-1%	?
O=C(N/N=C/c1ccccn1)c1cccc(S(=O)(=O)Nc2ccccc2Cl)c1	?	-11%	20µM*	16%	-6%
COc1ccc(C(=O)N2CCCC(N3CCN(c4ccccc4F)CC3)C2)c(OC)n1 (stereo not given)	-10%	30µM*	15%	-1%	.
CC(=O)NC(C)(c1ccccc1)c1nc(-c2cc(F)cc(F)c2)cs1 (stereo not given)	.	-8%	.	.	.
CCOC(=O)c1[nH]c2ccc(Cl)cc2c1NC(=O)/C=C/c1ccc2c(c1)OCO2	4.5µM*	3%	?	12%	15%
CC(=O)C1C(c2cn(-c3ccccc3)nc2-c2cccs2)NC(=O)NC1(O)C(F)(F)F (stereo not given)	14%	-5%	22%	9%	22µM*
